# MEKK2mut PB1 HTS – MEK5 binding signal on mutant MEKK2 PB1, primary screen, biochemical, multiplex bead flow cytometry, Alexa488-MEK5. hit rate 0.35% among 290,000. percent response, % at 10 µM. Alexa488-MEK5 binding to MEKK2 mutant; in the data active = percent response above about 24%, passing the limit was not always enough
# Mot1-301 SUMO – yeast Mot1-301 growth rescue at high temperature, primary screen, SUMOylation pathway inhibitor project, S. cerevisiae, ATP luminescence, 38.5C. S. cerevisiae Mot1-301 growth rescue; percent above DMSO median, 100 means doubled. growth rescue, % at 18.8 µM. hit rate 1% among 320,000;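 active = every valid replicate shows activation above 250% relative to neutral control wells; inactive = the rest, any valid replicate at or below 250%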;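 also: OY570 slx delta 5 strain wells were the positive control but not used for scaling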
# CHT allo act – CHT positive allosteric modulators, primary screen, cell-based, membrane potential dye, choline EC20; High affinity choline transporter 1 (Homo sapiens), Q9GZV3; CHT-expressing cells; active compounds read high; LV-AA mutant CHT in HEK293 cells; B-score at 10 µM; hit rate 0.49% among 310,000; AID 488977, 2010;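 active = initial fluorescence not abnormally high and integrated response B-score, plate-corrected, over 3 SD above library mean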
# CHT block – inhibitors of human choline transporter CHT; AID 488975, 2010; hit rate 0.86% among 310,000; B-score at 10 µM; CHT-expressing cells, membrane potential dye, choline response; active compounds read low;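 active = B-score over 3 SD under the library average, and starting fluorescence ratio not unusually high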;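 also: choline stimulus applied at its EC90 after an EC20 pre-addition; B-score computed on integrated fluorescence ratio after choline addition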
# MEKK3 PB1 HTS – modulators of MEKK3-MEK5 PB1 binding, primary screen, biochemical, wildtype MEKK3, multiplex bead flow cytometry, Alexa488-MEK5. bead-based flow cytometry, Alexa488-MEK5 binding to MEKK3; actives lie on both sides; 0 = blocked by unlabeled MEK5, 100 = vehicle. AID 1529, 2009. hit rate 1.4% among 290,000. binding response (% of control), % at 10 µM;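 active = binding response more than 3 SD above or below the average of its plate-row segment, actives on both sides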;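 also: Alexa488 bead fluorescence after subtracting the streptavidin-only scavenger bead signal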
# Target sequence (Q99759 whole entry, looked up): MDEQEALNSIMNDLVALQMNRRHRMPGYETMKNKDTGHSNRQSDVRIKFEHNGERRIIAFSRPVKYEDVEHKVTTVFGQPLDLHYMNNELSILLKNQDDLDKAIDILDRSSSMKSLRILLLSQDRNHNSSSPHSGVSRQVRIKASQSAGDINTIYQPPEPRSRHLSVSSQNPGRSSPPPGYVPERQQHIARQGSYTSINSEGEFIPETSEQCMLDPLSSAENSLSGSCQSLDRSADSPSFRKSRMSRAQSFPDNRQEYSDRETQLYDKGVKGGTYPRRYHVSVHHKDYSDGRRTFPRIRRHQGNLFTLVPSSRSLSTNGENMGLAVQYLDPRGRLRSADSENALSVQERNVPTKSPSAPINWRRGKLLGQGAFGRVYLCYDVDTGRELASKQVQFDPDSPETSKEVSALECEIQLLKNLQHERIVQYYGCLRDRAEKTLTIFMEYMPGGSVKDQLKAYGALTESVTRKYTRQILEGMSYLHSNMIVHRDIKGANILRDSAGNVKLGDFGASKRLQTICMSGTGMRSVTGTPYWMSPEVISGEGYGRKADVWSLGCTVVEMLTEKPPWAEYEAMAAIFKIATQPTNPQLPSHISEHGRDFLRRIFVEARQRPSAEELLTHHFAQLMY
# MEKK2wt PB1 HTS – modulators of MEK5 binding to wildtype MEKK2, primary screen, biochemical, multiplex bead flow cytometry, Alexa488-MEK5; hit rate 1.1% among 290,000; Mitogen-activated protein kinase kinase kinase 2 (Homo sapiens), Q9Y2U5; Alexa488-MEK5 binding to MEKK2 WT; actives lie on both sides; binding response (% of control), % at 10 µM; in the data active = binding response below about 67% or above about 130%
# CHT activ conf – CHT activators, confirmation, cell-based, membrane potential dye, duplicate. activation, % at 10 µM. CHT-expressing cells, membrane potential dye fluorescence (FDSS); % of choline EC20–EC90 response window; HEK293 expressing CHT LV-AA mutant; choline added at its EC20. hit rate 91% among 2,500. shares compounds with CHT allo act. AID 504833, 2011;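 active = primary screen active, with duplicate mean activation above negative control mean plus 3 SD, cut at about 11% in these data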
# HEK293 MP dye – membrane potential response in parental HEK293 cells, counter-screen for CHT activator project, cell-based, membrane potential dye | ratio readout change at 10 µM, hits read low | membrane potential dye fluorescence (FDSS); measured after EC20 choline addition | shares compounds with CHT allo act | hit rate 62% among 2,500 | AID 623908, 2012;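 active = duplicate-averaged ratio beyond 3 SD from buffer wells, up or down, though filed actives are nearly all decreases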
# * = called active by the depositor; i = inactive; . = not tested or not shown. Most compounds without a hit are left out; they make up all but 4.1% or so of the library.
SMILES,MEKK2mut PB1 HTS,Mot1-301 SUMO,CHT allo act,CHT block,MEKK3 PB1 HTS,MEKK2wt PB1 HTS,CHT activ conf,HEK293 MP dye
O=C1CCCCCCCCCC/C(=N\O)CCCO1,.,-14.3,i,i,.,.,14.2*,i
CCN(CC)S(=O)(=O)c1ccc(C(=O)NCC2CCCCC2)cc1,-1.0,-2.3,i,i,100.0,97.0,.,.
COc1ccc(-c2cn(-c3ccc(Cl)cc3)c3[n+]2CCCCC3)cc1,-22.0,9.5,6.96*,i,59.0,66.0,51.0*,-21.3*
O=C(CCc1nnc(C2(c3ccc(Cl)cc3)CCC2)o1)NCCCn1cccn1,-11.0,-3.4,i,i,96.0,90.0,.,.
CCOC(=O)c1cnc2c(C(F)(F)F)cccc2c1NCCCN1CCOCC1,2.0,112.4,i,i,105.0,105.0,43.2*,-67.2*
COc1ccc(C(=O)NCCS(=O)(=O)N(C)C2CCCCC2)cc1,.,-6.7,i,i,.,.,.,.
CC(C)(C)n1nnnc1C(c1ccncc1)N1CCCCCC1 (configuration not stated),6.0,4.6,i,i,98.0,101.0,.,.
O=C(N/N=C/c1ccco1)c1ccc(N2CCCC2=O)cc1,7.0,0.3,7.73*,i,95.0,104.0,59.4*,-70.5*
O=C(Nc1cccc(C2=NCCN2)c1)Nc1cccc(C2=NCCN2)c1,.,-11.5,i,i,.,.,.,.
COC(=O)CNC(c1ccccc1)c1cc(Br)ccc1NC(=O)CNC(=O)OCc1ccccc1 (configuration not stated),0.0,3.8,6.27*,i,102.0,102.0,46.6*,i
c1ccn(-c2ccc(-c3ccn[nH]3)cc2)c1,-5.0,17.2,i,i,99.0,95.0,.,.
CCOc1ccccc1N1CCN(C(=O)/C=C/c2cccc([N+](=O)[O-])c2)CC1,-1.0,236.2,i,i,115.0,103.0,.,.
O=C(N/N=C/c1cccs1)c1ccc2c(c1)OCO2,19.0,-5.9,i,i,105.0,101.0,.,.
O=C1CC2(CCN(C(=O)c3c(F)cccc3Cl)CC2)Oc2ccccc21,.,-4.8,8.67*,i,.,.,-3.0,i
Cc1cc(OCC(=O)NCCCn2ccnc2)c2c(C)c(C)c(=O)oc2c1,7.0,330.3,i,i,102.0,105.0,40.5*,-63.9*
COc1ccc2sc(C)[n+](C)c2c1,5.0,-21.1,11.3*,i,102.0,104.0,38.6*,-30.3*
COc1ccc(S(=O)(=O)NCCOc2ccc(Cl)cc2)cc1,.,8.1,.,.,.,.,.,.
Cc1ccc2c(c1)[C@H]1[C@H](CO2)[C@H](c2ccccc2)[C@]2(C)C(=O)Nc3ccc(Br)cc3C(=O)N12,.,94.0,.,.,.,.,.,.
Cc1ccnc(NS(=O)(=O)c2ccc(NC(=O)c3ccccc3F)cc2)n1,2.0,366.5,i,i,105.0,103.0,.,.
CC[N+](CC)(CC)CCOc1cccc(OCC[N+](CC)(CC)CC)c1OCC[N+](CC)(CC)CC,.,-17.1,10.8*,i,.,.,72.5*,-92.8*
CCCC(c1nnnn1Cc1ccc(F)cc1)N1CCN(C2CCCCC2)CC1 (configuration not stated),9.0,-0.1,10.2*,i,100.0,100.0,36.4*,i
Cc1ccc(N(C(=O)c2csnn2)C(C(=O)NC2CCCC2)c2ccccn2)c(C)c1 (configuration not stated),-2.0,-6.7,i,i,99.0,103.0,.,.
O=C1c2cccc(Cl)c2C(=O)c2c1cccc2N1CCCC1,11.0,-30.4,i,i,107.0,125.0,.,.
Cc1ccc(-c2nn(C)c(=O)c3ccccc23)cc1CN1CCCCC1,6.0,0.5,8.66*,i,100.0,100.0,26.8*,-52.2*
COc1ccc(C)cc1Nc1n[n+](-c2ccccc2)c(-c2ccc(C(=O)O)cc2)s1,-6.0,-6.2,i,i,101.0,101.0,.,.
SMILES,MEKK2mut PB1 HTS,Mot1-301 SUMO,CHT allo act,CHT block,MEKK3 PB1 HTS,MEKK2wt PB1 HTS,CHT activ conf,HEK293 MP dye
CC[n+]1ccc(C[n+]2ccccc2)c2ccccc21,-1.0,-12.9,11.4*,i,102.0,97.0,84.6*,-87.4*
CCOC(=O)CNC(=O)CSc1cc(C)nc2ccc(OC)cc12,-12.0,-6.1,i,i,98.0,81.0,44.4*,-42.3*
Cc1c(C)n(CCN(C)C)c2ncnc(NCc3ccccc3)c12,7.0,-4.6,i,i,108.0,111.0,46.0*,-47.9*
COc1ccc(Cl)cc1C(=O)N1CCC2(CC1)CC(=O)c1ccccc1O2,.,180.8,9.62*,i,.,.,4.2,i
O=C(NCCNC(=O)c1ccc(Cl)cc1Cl)c1ccco1,-5.0,107.1,i,i,101.0,97.0,.,.
COc1ccc2cc(Br)ccc2c1CC(=O)N(C)C,-2.0,-13.7,i,i,96.0,96.0,.,.
CCOc1cc(C(=O)N=c2sccn2C)cc(Br)c1OC,-1.0,3.2,i,i,102.0,98.0,.,.
Cc1ccc(OCC(=O)NC(=S)Nc2ccc(Br)cn2)cc1,10.0,31.1,i,i,104.0,97.0,.,.
CCOc1ccc(C(C(=O)NC2CCCC2)N(Cc2ccccc2)C(=O)c2nsc(Cl)c2Cl)cc1 (configuration not stated),-12.0,3.7,i,i,86.0,87.0,1.4,i
O=C(Cn1c(-c2ccccc2)c[n+]2ccsc12)c1ccc([N+](=O)[O-])cc1,-8.0,834.4,8.56*,i,87.0,89.0,65.9*,-61.3*
CCCc1cc(=O)oc2c3c(cc(OCC(=O)NCC4CCC(C(=O)O)CC4)c12)OC(C)(C)CC3 (configuration not stated),3.0,5.0,i,i,100.0,98.0,6.7,i
COc1cc(Nc2c3c(nc4ccccc24)CCC3)cc(OC)c1OC,-4.0,10.0,i,i,90.0,100.0,36.0*,-35.6*
